Hit rate of the full screen: of about 300,000 compounds, about 2,400 (0.8%) were called active. For the sample, actives were picked, then their nearest neighbours and some compounds at random. Unmarked numbers belong to inactive results.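 The calls were made as follows: active = Every replicate reaches about 75%, or at least half do and their mean reaches it too (limit read from the data); inconclusive = At least half of replicates reach the limit but their mean does not; inactive = Under half of replicates reach the limit.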
Test: INS-1E beta cell survival under cytokines – luminescence, primary screen (AID 435005);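 also: 0% = cytokine-treated negative control wells and 100% = positive control rescue; higher means more ATP so stronger rescue from cytokine killing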
Details: INS-1E cytokine-induced death, ATP luminescence, 48 h; hits give high values; percent of positive-control rescue, neutral wells zero; concentration not given here

Structure (SMILES) | protection from apoptosis
CCOc1ccccc1C1CC(c2ccccc2)Nc2nc(N)nn21 (stereo unspecified) | 2.14%
COc1ccc(/C=N/Nc2nc3ccccc3c(=O)[nH]2)cc1 | 12%
Cc1ccc(S(=O)(=O)Nc2nc(C)cc(N/N=C/c3ccc(O)cc3)n2)cc1 | -0.0503%
CC(CNC(=O)Cn1cnc2c(OCc3ccccc3)ncnc21)c1ccccc1 (stereo unspecified) | 0.936%
O=C(Nc1cccc(S(=O)(=O)N2CCCC2)c1)c1cncc(Br)c1 | -6.13%
CN(C)C(CNC(=O)c1ccc(OCc2cn3ccccc3n2)cc1)c1ccco1 (stereo unspecified) | 0.439%
CC(C)(C)OC(=O)N/N=C/c1cn(-c2ccccc2)nc1-c1cccnc1 | 2.76%
O=C(CCCOc1ccccc1)NNC(=O)c1ccc(Cl)cc1 | -1.22%
COc1ccc(NC(=O)CN(C)C(=O)c2cc(C3CC3)nn2-c2ccccc2)cc1 | -6.53%
COc1ccccc1/C=N/Nc1nc(C)c(C(C)=O)s1 | 1.33%
CCc1sc(C(=O)N2CCN(CC(=O)Nc3cccc(F)c3)CC2)cc1C | -5.03%
CCS(=O)(=O)c1ccc2oc(SCC(=O)N3c4ccccc4CC3C)nc2c1 (stereo unspecified) | -3.73%
CC(=O)NCC(=O)NC1CCCc2c1cnn2-c1ccccc1F (stereo unspecified) | -7.28%
CCn1c(/C=C/c2ccc([N+](=O)[O-])o2)nc2ccccc2c1=O | 104% (active)
Cc1nc2ccc(NC(=O)c3cccc(S(=O)(=O)N4CCOCC4)c3)cc2s1 | -1.06%
Cc1ccc(-c2nn(-c3ccccc3)cc2C(=O)NC2CCC(O)CC2)cc1 (stereo unspecified) | 1.53%
COc1cc(OC)cc(C(=O)N[C@H](C(=O)NNC(=O)c2ccc(Br)cc2)C(C)C)c1 | -4.34%
Cc1cc(NC(=O)CN2C(=O)NC(CC(C)C)C2=O)no1 (stereo unspecified) | -6.09%
COc1cnc(-c2ccccn2)nc1Oc1ccc(C(C)(C)C)cc1 | 97.3% (active)
COc1ccc(NS(=O)(=O)c2cc(NC(=O)c3ccc(S(=O)(=O)N(C)C)cc3)ccc2N2CCOCC2)cc1 | 5.26%
S=c1[nH]nc(NCCc2ccccc2)s1 | -4.61%
Cc1onc(-c2c(F)cccc2Cl)c1C(=O)OCC(=O)N1C(C)CCCC1C (stereo unspecified) | 1.7%

Structure (SMILES) | protection from apoptosis
CCOc1cc2ccccc2cc1C(=O)Nc1ccccn1 | -5.78%
CCCSc1ccc([C@H]2N[C@@](Cc3ccccc3)(C(=O)OC)[C@H]3C(=O)N(C)C(=O)[C@@H]23)cc1 | -4.97%
O=C(NCCCN1CCOCC1)c1cn(-c2ccccc2)nc1-c1ccc(F)cc1 | -0.73%
O=C(N/N=C/c1ccc(OC(=O)c2ccccc2Cl)cc1)c1ccc(O)cc1 | -1.66%
Cc1cc(Nc2ccccc2)n(C(=O)c2ccc(N)cc2)n1 | -16.4%
COc1cccc(/C=N/NC(=O)c2[nH]nc3c2CCc2ccccc2-3)c1O | 82.2% (active)
COc1ccc(C(=O)C(C)OC(=O)c2cccc(S(=O)(=O)Nc3c(C)n(C)n(-c4ccccc4)c3=O)c2)cc1 (stereo unspecified) | -20.9%
O=C(NCCOc1cccnc1)c1ccc(OC2CCN(Cc3ccccn3)CC2)cc1 | 120% (active)
O=C(CN1C(=O)NC2(CCCCCC2)C1=O)Nc1ccc([N+](=O)[O-])cc1 | 0.997%
COc1cccc(/C=N/Nc2ncc(C(F)(F)F)cc2Cl)c1O | 131% (active)
C#CCOCCOCCOCCNc1nc(N2CCN(C(=O)[C@H](CO)n3cc([C@@H](N)C(C)C)nn3)CC2)nc(N2CCN(C(=O)[C@H](CCC(=O)O)n3cc([C@@H](N)[C@H](C)CC)nn3)CC2)n1 | -6.94%
COc1ccc(C2CC(c3ccc(Cl)cc3Cl)Nc3nc(N)nn32)cc1OC (stereo unspecified) | -0.0368%
Cc1ccc(S(=O)(=O)NC(=O)Nc2nc(-c3ccc(F)c(F)c3)cs2)cc1 | -25.4%
O=C(CSc1nnc(N2CCOCC2)n1-c1cccc(F)c1)N1CCN(c2ccccn2)CC1 | -0.686%
O=C(NCC#CCSc1nnc(-c2cccc3ccccc23)o1)c1cccs1 | 109% (active)
CC(=O)Nc1ccc(S(=O)(=O)NCCC(=O)N2CCN(c3ccccc3Cl)CC2)cc1 | 4.22%
Cc1cc(NS(=O)(=O)c2ccc(NC(=O)c3cccnc3)cc2)nc(C)n1 | -3.28%
CCCCN(C(=O)C1=NN(c2cc(C)ccc2C)C(=O)CC1)c1c(N)n(CCC)c(=O)[nH]c1=O | 1.47%
COc1ccc(S(=O)(=O)N2CCCCC2)cc1NC(=O)COc1ccccc1 | 3.1%
Cc1cccc(NC(=O)Nc2cccc(Oc3c(F)c(F)c(F)c(F)c3F)c2)c1 | 99.2% (active)
Cc1ccc(NC(=O)C2CCC(C(C)(C)C)CC2)cc1S(=O)(=O)N1CCOCC1 (stereo unspecified) | 6.89%
O=C(CSc1nc2ccccc2c(=O)n1Cc1ccc(F)cc1)NCC1CCCO1 (stereo unspecified) | -5.32%

Structure (SMILES) | protection from apoptosis
COc1ccc2c(c1)CCNC2Cc1ccc(OC)c(O)c1 (stereo unspecified) | -7.35%
C[C@H]1COC(=O)[C@H](CC(=O)OC(C)(C)C)C/C=C\C[C@@H](CC(=O)N[C@H](CO)Cc2ccccc2)C(=O)N1 | 0.417%
CSc1nc(-c2ccccc2)nc(C(Cl)Cl)n1 | 105% (active)
CCN(C[C@H]1N[C@@](CC)(C(=O)OC)[C@H]2C(=O)N(Cc3ccccc3)C(=O)[C@@H]12)S(=O)(=O)c1ccc(C(F)(F)F)cc1 | 13.9%
CSc1ncc(Sc2ccccc2)c(C(=O)O)n1 | -2.15%
O=C(c1ccccc1)N1CCN(c2ccc([N+](=O)[O-])c(NCc3ccco3)c2)CC1 | 13.2%
C#CCOCCOCCOCCNc1nc(N2CCN(C(=O)[C@H](CCC(=O)O)n3cc(CN)nn3)CC2)nc(N2CCN(C(=O)[C@H](CCC(=O)O)n3cc(CN)nn3)CC2)n1 | -5.06%
Cc1ccc(CC(=O)Nc2ccc(S(=O)(=O)N3CCOCC3)cc2)cc1C | 0.192%
CN(CC(=O)Nc1ccc(C(N)=O)cc1)S(=O)(=O)c1ccc2c(c1)OCCO2 | -4.98%
Cc1occc1C(=O)Nc1cccc(S(=O)(=O)N2CCOCC2)c1 | -3.05%
O=C(c1cccnc1)N(c1cc2sc(=O)oc2c2ccccc12)S(=O)(=O)c1ccccc1 | 81.4% (active)
O=C(/C=C/c1cccc([N+](=O)[O-])c1)N1CCN(Cc2ccccc2)CC1 | -1.33%
O=C(Nc1cccc(S(=O)(=O)N2CCCCC2)c1)c1cncc(Br)c1 | -1.23%
CS(=O)(=O)c1ccc2nc(NC(=O)c3ccc(N4CCCC4=O)cc3)sc2c1 | 2.56%
Cc1cc(N2CCN(S(=O)(=O)c3ccc(C)c(C)c3)CC2)c2ccccc2n1 | 10.4%
O=C(NCCc1ccc(C(F)(F)F)cc1)c1ccc2c(c1)OCO2 | 5.32%
COC(=O)c1ccc(NC(=O)c2ccccc2NS(=O)(=O)c2ccccc2)cc1 | 32.1%
COc1ccc(CCNC(=O)COC(=O)C2CC2C)cc1 (stereo unspecified) | 0.884%
CC(=O)NC(=S)Nc1ccc(NC(=O)c2cccnc2)cc1 | -1.43%
CCN(C[C@H]1N[C@@](Cc2ccccc2)(C(=O)OC)[C@H]2C(=O)N(Cc3ccccc3)C(=O)[C@@H]12)C(=O)c1ccc(C)cc1 | 13.6%
COc1cccc2sc3cc(NCC[C@@H]4CCCN4C)ccc3c(=O)c12 | -2.22%
CCOc1ccc(NS(=O)(=O)c2ccc(Cl)c(C(=O)N(C)Cc3cccnc3)c2)cc1 | 5.11%

Structure (SMILES) | protection from apoptosis
Cc1noc(C)c1S(=O)(=O)N(C)C[C@H]1Oc2ccc(NC(=O)C3CC3)cc2C(=O)N([C@H](C)CO)C[C@@H]1C | 4.52%
Cc1cc(C)nc(N/N=C/c2ccc([N+](=O)[O-])o2)n1 | -3.24%
COc1ccccc1-c1nnc2n1N=C(c1ccc(OC(F)F)c(OCC3CC3)c1)CS2 | 14.1%
Clc1cccc(N=C2NN=C(c3ccc4c(c3)OCCO4)CS2)c1 | 83.6% (active)
CC(C)CC(=O)N1CCN(Cc2cccc(Cl)c2)CC1 | 3.65%
Clc1cccc(CN2COc3c(cc(Cl)c4cccnc34)C2)c1 | 85.5% (active)
O=C(COC(=O)c1n[nH]c2ccccc12)Nc1ccccc1Br | 2.52%
COc1cc(NC(=O)c2[nH]cnc2C(N)=O)cc(C(=O)Nc2cccc(C(F)(F)F)c2)c1 | 114% (active)
Oc1ccc(Br)cc1/C=N/Nc1ccccn1 | 133% (active)
O=C(Cc1nc2ccccc2[nH]c1=O)c1ccc(Cl)cc1 | -0.338%
O=C(COc1ccccc1F)NNC(=O)c1cc(Br)ccc1Cl | 4.16%
COc1cc(OC)c(N2CC(C(=O)Nc3cc(Cl)ccc3N3CCOCC3)CC2=O)cc1Cl (stereo unspecified) | 26.3%
c1ccc2c(CCN3CCNC[C@H]3Cc3cccc4ccccc34)cccc2c1 | 1.24%
Oc1ccc(N=Nc2nccs2)c(O)c1 | 98.3% (active)
COc1ccccc1/C=N\Nc1cc(C)nc(-n2nc(C)cc2C)n1 | 85.5% (active)
NS(=O)(=O)c1ccc2nc(NC(=O)C3=COCCO3)sc2c1 | -1.35%
Clc1ccc(N/N=C/c2cccs2)nn1 | -1.26%
O=C(NC(Nc1nc2ccc([N+](=O)[O-])cc2s1)(C(F)(F)F)C(F)(F)F)c1ccccc1 | 118% (active)
C/C(=N\NC(=O)Cc1ccc(Cl)cc1)c1ccccn1 | 87.6% (active)
Cc1ccc(-n2nc3cc(C)c(NC(=O)c4cccnc4)cc3n2)cc1 | -1.41%
